Assay outcomes (PubChem BioAssay)
Pf growth 96h = Primary qHTS for delayed death inhibitors of the malarial parasite plastid, 96 hour incubation; P. falciparum luciferase reporter growth, 96 h; Potency, µM (doses to about 28.7 µM), actives largely listed as inhibitors; 320,000 tested, 6.9% active; active = well fitted inhibition curve with a large enough effect; inconclusive = small, poorly fitted or top-dose-only effect, or another doubt; inactive = no such curve, though single readings can be large or run the other way
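P. falciparum expressing integrated firefly luciferase, in erythrocytes at 2% hematocrit, 0.05% parasitemia, incubated with compounds 96 h at 37 C, 5% CO2. Growth inhibition read as loss of luminescence; two-generation exposure targets delayed-death apicoplast inhibitors.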
NS1 function inh = qHTS Assay for Inhibitors of Influenza NS1 Protein Function | Potency, µM (series often up to 46.1 µM) | 270,000 tested, 0.4% active | AID 2326, 2010; also: actives are rising curves; nearly all actives have a fitted effect of over 50% in size
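Recovery from NS1-induced slow growth read by OD600 in budding yeast switched to galactose assay medium (pH 6.0, -URA) at 1:100 dilution. Compound 23 nl per well; the matching strain lacking NS1 serves as control.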
Pf growth 48h = Primary qHTS for delayed death inhibitors of the malarial parasite plastid, 48 hour incubation; P. falciparum luciferase growth in erythrocytes, 48 h; Potency, µM (top dose mostly 28.7 µM), usual class: inhibitors; 310,000 tested, 5.9% active; AID 504832, 2011; active = well fitted inhibition curve with a large enough effect; inconclusive = small, poorly fitted or top-dose-only effect, or another doubt; inactive = no such curve, though single readings can be large or run the other way
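Cell-based growth assay: transgenic P. falciparum expressing firefly luciferase, cultured in red cells within RPMI 1640 containing 0.5% w/v Albumax, 24 mM bicarbonate and gentamycin. A drop in luciferase activity indicates inhibition.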
SARS PLpro yeast-1 = qHTS of Yeast-based Assay for SARS-CoV PLP. S. cerevisiae expressing SARS-CoV PLpro, growth rescue. 330,000 tested, 0.19% active. AID 485353, 2010. Potency, µM (titrated, usually from 32.9 µM), hits mostly activators; also: nearly all actives have a fitted effect of over 55% in size
RE007 growth inh = qHTS Assay for Inhibitors of the HIV-1 protein Vpr; S. pombe RE007 Vpr strain, BacTiter-Glo ATP luminescence, 24 h; Potency, µM (series often up to 92.2 µM), usual class: inhibitors; 360,000 tested, 0.21% active; AID 651644, 2012; active = well fitted falling curve with a large enough effect; inconclusive = small, poorly fitted or top-dose-only effect; inactive = no such curve, though single readings can be large or run the other way; also: nearly all actives have a fitted effect of over 50% in size
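Fission yeast RE007 carrying one integrated HIV-1 vpr copy, seeded at OD 0.01 in PMG+AL medium with 23 nL pinned compound. Grown 24 h at 30 degrees; viability read by BacTiter-Glo luminescence after 5 min.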
SARS PLpro yeast-2 = qHTS of Yeast-based Assay for SARS-CoV PLP: Hit Validation; shares compounds with SARS PLpro yeast-1; yeast expressing SARS-CoV PLpro, growth phenotype rescue; calls only; 1,000 tested, 19% active; AID 652038, 2013; call rule not given here
Numbers stand for hits; n = inactive; u = inconclusive; x = not tested or not shown; + = active, no number. This is a sample that favours compounds with a hit; in the whole collection about 9.5% have one here. Unless noted, calls follow the shape of the full dose curve.

SMILES	Pf growth 96h	NS1 function inh	Pf growth 48h	SARS PLpro yeast-1	RE007 growth inh	SARS PLpro yeast-2
CC(C)(C)Cc1c(-c2cccc(Br)c2)nc2ccc(Cl)cn12	x	x	x	x	n	x
CCC(C)NC(=O)CSc1nnc(-c2ccc(Cl)cc2)n1N (stereo not drawn)	n	x	n	n	n	x
CC(=O)C(Sc1nn(C)c(=S)s1)C(=O)Nc1ccccc1 (stereo not drawn)	u	n	n	u	u	n
O=C(Nc1cccc(-c2nn[nH]n2)c1)c1csc2c1CCCC2	u	n	n	u	n	n
CCN(CC)C(=O)CSc1ccc(C(F)(F)F)cc1[N+](=O)[O-]	n	n	n	n	n	x
CC(C)CC(=O)Nc1ccc(C(=O)Cn2nc(C(=O)O)c3ccccc3c2=O)cc1	n	n	x	12.6µM	n	n
COc1ccc(S(=O)(=O)Cc2ccc(C(=O)NC(C)C)o2)cc1	n	n	n	u	n	x
Cc1ccc(NC(=S)NCCc2ccc(S(N)(=O)=O)cc2)cc1C	n	n	n	n	n	x
Cn1c(=O)c2sccc2n(Cc2cccc(Br)c2)c1=O	u	n	n	n	n	x
O=C(O)c1ccc(N=NN2CCCCCC2)cc1	n	n	n	12.6µM	n	n
Cc1ccc([N+](=O)[O-])cc1NC(=O)C1CCN(S(C)(=O)=O)CC1	n	n	n	u	n	n
CC(C)CC(c1nnnn1C1CCCCC1)N1CCN(C(=O)c2ccco2)CC1 (stereo not drawn)	u	n	u	n	n	x
O=C(N/N=C/c1c(O)n(C2CC2)c(=S)[nH]c1=O)c1ccccc1O	u	n	n	13µM	n	n
C/C(=N\NC(=S)NC1CCCCC1)c1ccc(C#N)cc1	n	n	n	16µM	n	+
COC(=O)Cn1c(CN2CCOCC2)nc2c1c(=O)n(C)c(=O)n2C	n	n	n	u	n	n
COCCN1C=C(C(=O)OC)C(c2ccc3c(c2)OCO3)C(C(=O)OC)=C1	n	n	u	n	n	x
CC(=O)NC(c1ccc(Cl)cc1Cl)c1ccc2cccnc2c1O (stereo not drawn)	n	n	4.1µM	u	n	n
CCOc1ncccc1C(=O)OCC(=O)Nc1ccc2c(c1)CCC2	x	x	x	u	n	n
CNc1nc(Nc2ccc(C)c(Cl)c2)c2cnn(C)c2n1	n	n	n	n	n	x
O=C(N/N=C/c1ccc([N+](=O)[O-])o1)c1ccc2c(c1)OCO2	u	n	u	n	n	x
c1ccc(CN2CCC3CC2c2c3cccc2N2CCOCC2)cc1 (stereo not drawn)	x	x	x	x	n	x
Cc1ccc(C2CC2C(=O)NNC(=S)Nc2cccc(C)c2)cc1 (stereo not drawn)	u	n	n	10µM	n	n
CCCCCC(C)NC(=O)c1ccoc1C (stereo not drawn)	n	n	n	x	u	n
CC(=O)NC(C)c1cc(Cl)c2cccnc2c1O (stereo not drawn)	u	x	u	u	x	n
Cc1ccc(S(=O)(=O)NC(C(=O)Oc2cc3oc(=O)cc(C)c3cc2Cl)C(C)C)cc1 (stereo not drawn)	n	n	n	22.4µM	n	u
SMILES	Pf growth 96h	NS1 function inh	Pf growth 48h	SARS PLpro yeast-1	RE007 growth inh	SARS PLpro yeast-2
CCC1(CC)C(=O)N(C)C(=O)NC1=Nc1ccc(OC)cc1	x	n	n	1.78µM	n	n
Cc1cc(C(=O)N/N=C/c2cc(N=Nc3ccccc3)ccc2O)n[nH]1	u	n	u	7.9µM	n	n
COc1cccc(CN2CC(C(=O)N(C)CC3CCOCC3)CCC2=O)c1 (stereo not drawn)	n	n	n	n	n	x
O=C(Nc1ccc(N2CCOCC2)cc1)c1cccc(S(=O)(=O)N2CCCCC2)c1	x	n	n	n	n	x
Cc1cccc(-c2nnc3n2N=C(c2ccccc2)CS3)c1	u	n	x	n	n	x
Cc1cc(OCC(=O)OCC(=O)Nc2ccc(Cl)cn2)ccc1Cl	n	x	n	n	n	x
O=c1c(N2CCOCC2)nsnc1N1CCOCC1	n	n	n	u	n	n
